“And” between values parts separate entries of the source, which are not always exact repeats. Identical values can stand only once. Inconclusive results are not listed. Some compounds were tested as several samples or in several runs, with calls that do not always agree. The source made the active and inactive calls. The calls were made as follows, unless noted: active = hit-call score of the fitted dose curve at least 0.9, where 1 is the maximum; inactive = score below 0.9.
Assays:
[1] = biological target: Nuclear respiratory factor 1 (Homo sapiens) (UniProt Q16656); assay: ATG_NRF1_CIS: Attagene CIS-FACTORIAL HepG2 Assay for human Nuclear Respiratory Factor 1 (NRF1) Orphan Gene (AID 2282987); conditions: HepG2 NRF1 cis-element reporter, Attagene multiplex; actives raise or lower the signal
Nuclear respiratory factor 1 (Homo sapiens), sequence (Q16656 whole entry, looked up): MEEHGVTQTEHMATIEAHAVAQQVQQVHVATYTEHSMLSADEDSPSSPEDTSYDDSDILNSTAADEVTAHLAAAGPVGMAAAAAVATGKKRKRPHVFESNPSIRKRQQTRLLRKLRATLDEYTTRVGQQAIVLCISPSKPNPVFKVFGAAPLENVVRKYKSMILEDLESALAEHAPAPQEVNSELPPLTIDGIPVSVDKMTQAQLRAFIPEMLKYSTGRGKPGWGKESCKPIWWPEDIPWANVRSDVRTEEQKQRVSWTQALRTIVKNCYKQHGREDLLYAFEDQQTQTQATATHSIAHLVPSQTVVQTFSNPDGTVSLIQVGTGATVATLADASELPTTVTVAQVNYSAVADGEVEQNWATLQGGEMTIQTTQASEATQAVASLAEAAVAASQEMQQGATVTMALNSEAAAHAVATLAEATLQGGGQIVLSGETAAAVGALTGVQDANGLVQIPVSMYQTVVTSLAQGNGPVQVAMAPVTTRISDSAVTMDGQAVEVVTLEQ
Outline: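 Human hepatoma HepG2 cells carrying transfected promoter-regulated reporter units were incubated with test chemicals for 24 h. Reporter transcripts were measured by RT-PCR plus capillary electrophoresis, and endpoints derived by bidirectional fitting with DMSO as baseline.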

[2] = ATG_NFI_CIS: Attagene CIS-FACTORIAL HepG2 Assay for human Nuclear Factor I (NFI) (AID 2282989); conditions: HepG2 cis-regulatory reporter, NFI response element transcription; actives raise or lower the signal
Outline: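 Cells: human liver HepG2, transiently transfected with promoter-regulated reporter transcription units. Exposure 24 h. Detection: fluorescent RT-PCR products separated by capillary electrophoresis, normalised to DMSO negative control.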

[3] = biological target: Myc proto-oncogene protein (Homo sapiens) (UniProt P01106); assay: ATG_Myc_CIS: Attagene CIS-FACTORIAL HepG2 Assay for human Myelocytomatosis (Myc) Proto-Oncogene Transcription Factor (AID 2282990); conditions: HepG2, Attagene cis-reporter transcription factor activity; actives raise or lower the signal
Myc proto-oncogene protein (Homo sapiens), sequence (P01106 whole entry, looked up, the tested form may be a part): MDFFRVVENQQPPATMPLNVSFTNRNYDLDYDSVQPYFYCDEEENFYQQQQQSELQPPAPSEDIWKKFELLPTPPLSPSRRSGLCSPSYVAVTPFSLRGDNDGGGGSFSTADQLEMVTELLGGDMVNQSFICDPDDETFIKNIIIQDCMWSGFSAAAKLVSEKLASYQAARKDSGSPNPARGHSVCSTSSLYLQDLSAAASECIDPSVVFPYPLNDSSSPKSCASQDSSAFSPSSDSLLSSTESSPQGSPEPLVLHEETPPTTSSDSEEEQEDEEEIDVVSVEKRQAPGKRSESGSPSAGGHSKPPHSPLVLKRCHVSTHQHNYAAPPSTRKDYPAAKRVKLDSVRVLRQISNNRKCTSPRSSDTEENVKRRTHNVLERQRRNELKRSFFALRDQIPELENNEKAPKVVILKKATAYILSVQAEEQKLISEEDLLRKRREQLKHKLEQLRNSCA
Outline: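 After 24 h chemical treatment of HepG2 cells carrying multiplexed cis-regulated reporter constructs, reporter transcripts quantified by RT-PCR and capillary electrophoresis of fluorescent fragments. Gain or loss fitted against DMSO baseline.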

[4] = ATG_NF_kB_CIS: Attagene CIS-FACTORIAL HepG2 Assay for human Nuclear Factor Kappa B (NF-kB) (AID 2282991); conditions: HepG2 Attagene cis-factorial NF-kB reporter mRNA; actives raise or lower the signal
Outline: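 Multiplexed cis-reporter assay in transiently transfected HepG2. 24 h treatment; RNA isolated, RT-PCR, labelled fragments resolved by CE. DMSO baseline.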

[5] = ATG_NRF2_ARE_CIS: Attagene CIS-FACTORIAL HepG2 Assay for human Nuclear Factor Erythroid 2 Related Factor 2 (NFR2) response to Antioxidant Response Elements (ARE) (AID 2282992); conditions: HepG2 Attagene ARE/NRF2 reporter, transcription factor activity; actives raise or lower the signal;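 as to AC50: reporter mRNA level measured by RT-PCR and capillary electrophoresis fluorescence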
Outline: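 Readout: reporter mRNA quantified by RT-PCR plus FAM-labelled primer extension, HpaI digestion and capillary electrophoresis, 24 h after dosing transfected HepG2 cells. Gain or loss of signal is fitted bidirectionally against DMSO baseline.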

[6] = ATG_Oct_MLP_CIS: Attagene CIS-FACTORIAL HepG2 Assay for human Octamer-Binding Transcription Factor (Oct) (AID 2282993); conditions: HepG2 Attagene cis-factorial Oct reporter, mRNA; actives raise or lower the signal
Outline: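 HepG2, transient MRTU transfection, cis promoter elements; 24 h dosing; RT-PCR/CE fluorescence read-out of reporter mRNA; fit both directions vs DMSO.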

[7] = biological target: Cellular tumor antigen p53 (Homo sapiens) (UniProt P04637); assay: ATG_p53_CIS: Attagene CIS-FACTORIAL HepG2 Assay for human p53 Transcription Factor (AID 2282994); conditions: HepG2 p53 cis-element reporter, Attagene mRNA; actives raise or lower the signal
Cellular tumor antigen p53 (Homo sapiens), sequence (P04637 whole entry, looked up): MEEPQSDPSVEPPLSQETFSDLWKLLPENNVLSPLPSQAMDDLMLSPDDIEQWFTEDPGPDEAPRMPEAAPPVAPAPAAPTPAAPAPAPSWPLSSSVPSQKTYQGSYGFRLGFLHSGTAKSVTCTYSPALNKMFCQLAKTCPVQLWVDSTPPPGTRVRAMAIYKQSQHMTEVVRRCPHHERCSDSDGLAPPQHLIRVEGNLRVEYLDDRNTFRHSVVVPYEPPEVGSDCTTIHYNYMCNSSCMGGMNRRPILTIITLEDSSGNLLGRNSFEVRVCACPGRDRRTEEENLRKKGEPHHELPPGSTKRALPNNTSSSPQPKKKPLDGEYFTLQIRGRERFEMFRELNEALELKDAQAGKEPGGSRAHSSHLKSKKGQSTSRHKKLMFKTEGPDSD
Outline: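 Read-out: reporter mRNA by RT-PCR plus capillary electrophoresis with fluorescence detection. Human HepG2 liver cells carried transfected multi-reporter cis-element constructs, dosed 24 h. Gain or loss of signal fitted bidirectionally against DMSO control.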

[8] = biological target: human Peroxisome Proliferator-activated Receptor alpha (PPARa), PPARA (gene 5465) (UniProt Q07869); assay: ATG_PPARa_TRANS: Attagene TRANS-FACTORIAL HepG2 Assay for human Peroxisome Proliferator-activated Receptor alpha (PPARa) (AID 2283001; active = hit-call score of the fitted dose curve at least 0.9, where 1 is the maximum)
human Peroxisome Proliferator-activated Receptor alpha (PPARa), PPARA (gene 5465), sequence (Q07869 whole entry, looked up, the tested form may be a part): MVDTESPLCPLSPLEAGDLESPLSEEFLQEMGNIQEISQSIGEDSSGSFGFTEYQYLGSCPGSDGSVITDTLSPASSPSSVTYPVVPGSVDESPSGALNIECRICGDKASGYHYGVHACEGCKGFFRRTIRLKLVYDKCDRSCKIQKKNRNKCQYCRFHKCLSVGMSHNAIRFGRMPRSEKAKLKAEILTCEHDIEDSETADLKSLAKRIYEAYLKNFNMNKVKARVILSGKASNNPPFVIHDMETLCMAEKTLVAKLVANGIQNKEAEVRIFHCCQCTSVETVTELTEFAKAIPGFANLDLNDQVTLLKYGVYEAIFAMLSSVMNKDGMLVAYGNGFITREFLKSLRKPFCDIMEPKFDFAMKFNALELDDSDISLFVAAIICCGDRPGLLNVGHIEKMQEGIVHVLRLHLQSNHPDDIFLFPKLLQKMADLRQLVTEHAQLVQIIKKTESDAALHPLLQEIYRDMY
Outline: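 Transfected HepG2 cells treated with test chemical for 24 h. RNA isolated, reverse-transcribed with oligo(dT), PCR-amplified, FAM-labelled and HpaI-digested. Fragments sized by capillary electrophoresis; gain-of-signal fit relative to DMSO.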

[9] = biological target: human Peroxisome Proliferator-activated Receptor delta (PPARd), PPARD (gene 5467) (UniProt Q03181); assay: ATG_PPARd_TRANS: Attagene TRANS-FACTORIAL HepG2 Assay for human Peroxisome Proliferator-activated Receptor delta (PPARd) (AID 2283002; active = hit-call score of the fitted dose curve at least 0.9, where 1 is the maximum)
human Peroxisome Proliferator-activated Receptor delta (PPARd), PPARD (gene 5467), sequence (Q03181 whole entry, looked up, the tested form may be a part): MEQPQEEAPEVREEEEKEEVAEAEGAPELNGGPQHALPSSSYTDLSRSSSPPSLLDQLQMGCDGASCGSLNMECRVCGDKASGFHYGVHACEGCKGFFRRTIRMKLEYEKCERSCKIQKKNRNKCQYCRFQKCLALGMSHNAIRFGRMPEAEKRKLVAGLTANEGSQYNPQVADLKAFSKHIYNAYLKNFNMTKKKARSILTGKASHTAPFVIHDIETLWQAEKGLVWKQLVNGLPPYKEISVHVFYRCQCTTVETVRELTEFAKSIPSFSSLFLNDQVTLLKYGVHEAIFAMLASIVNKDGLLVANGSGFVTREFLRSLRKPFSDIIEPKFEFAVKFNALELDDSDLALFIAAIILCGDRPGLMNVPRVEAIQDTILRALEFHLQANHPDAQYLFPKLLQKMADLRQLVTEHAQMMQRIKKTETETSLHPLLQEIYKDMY
Outline: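 Read-out is induced reporter mRNA, quantified by RT-PCR with fluorescent labelling and capillary electrophoresis after 24 h dosing. Cells are HepG2 transiently carrying multiple GAL4-UAS reporter units driven by exogenous NR-GAL4 chimeras; DMSO serves as baseline.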

[10] = biological target: Peroxisome proliferator-activated receptor gamma (Homo sapiens) (UniProt P37231); assay: ATG_PPARg_TRANS: Attagene TRANS-FACTORIAL HepG2 Assay for human Peroxisome Proliferator-activated Receptor-gamma (PPARg) (AID 2283007; active = hit-call score of the fitted dose curve at least 0.9, where 1 is the maximum)
Peroxisome proliferator-activated receptor gamma (Homo sapiens), sequence (P37231 whole entry, looked up): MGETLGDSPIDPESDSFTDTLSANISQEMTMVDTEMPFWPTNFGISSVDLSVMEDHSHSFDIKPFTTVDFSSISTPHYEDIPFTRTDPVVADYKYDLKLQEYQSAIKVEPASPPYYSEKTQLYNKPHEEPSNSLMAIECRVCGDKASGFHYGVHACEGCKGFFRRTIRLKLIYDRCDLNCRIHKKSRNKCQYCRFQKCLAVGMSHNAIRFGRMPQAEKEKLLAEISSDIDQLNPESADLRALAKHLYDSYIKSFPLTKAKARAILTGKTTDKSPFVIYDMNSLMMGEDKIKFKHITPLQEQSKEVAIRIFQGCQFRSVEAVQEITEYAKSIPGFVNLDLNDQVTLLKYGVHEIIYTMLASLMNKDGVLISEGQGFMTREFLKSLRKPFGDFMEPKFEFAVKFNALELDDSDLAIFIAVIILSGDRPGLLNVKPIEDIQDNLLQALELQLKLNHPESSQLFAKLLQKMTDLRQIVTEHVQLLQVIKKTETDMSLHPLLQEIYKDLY
Outline: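 Human hepatoma HepG2, transient MRTU transfection, 24 h treatment. mRNA reporter signal by RT-PCR plus capillary electrophoresis, fluorescence detection; fitted for increase over DMSO negative control.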

[11] = biological target: Nuclear receptor subfamily 1 group I member 2 (Homo sapiens) (UniProt O75469); assay: ATG_PXR_TRANS: Attagene TRANS-FACTORIAL HepG2 Assay for human Pregnane X Receptor (PXR) (AID 2283008; active = hit-call score of the fitted dose curve at least 0.9, where 1 is the maximum)
Nuclear receptor subfamily 1 group I member 2 (Homo sapiens), sequence (O75469 whole entry, looked up, the tested form may be a part): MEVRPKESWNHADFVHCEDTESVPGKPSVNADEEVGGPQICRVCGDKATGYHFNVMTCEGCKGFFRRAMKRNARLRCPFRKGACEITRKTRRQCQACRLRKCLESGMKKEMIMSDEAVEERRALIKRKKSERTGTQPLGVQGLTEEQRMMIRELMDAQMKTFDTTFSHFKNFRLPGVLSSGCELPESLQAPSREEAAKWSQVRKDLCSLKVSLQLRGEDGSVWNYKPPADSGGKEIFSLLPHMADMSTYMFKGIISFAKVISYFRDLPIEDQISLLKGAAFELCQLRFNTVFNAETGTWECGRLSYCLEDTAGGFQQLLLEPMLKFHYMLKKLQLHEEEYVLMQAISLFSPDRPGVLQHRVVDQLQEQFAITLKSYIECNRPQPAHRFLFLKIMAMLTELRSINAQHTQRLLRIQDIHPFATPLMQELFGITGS
Outline: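 Trans-factorial format: exogenous NR-Gal4 fusion activity, not endogenous factor, in transfected human HepG2 liver cells. After 24 h dosing, RNA isolated, reverse-transcribed, amplified and resolved by capillary electrophoresis; induction scored versus DMSO.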

[12] = biological target: human RAR-related Orphan Receptor beta (RORb), RORB (gene 6096) (UniProt Q92753); assay: ATG_RORb_TRANS: Attagene TRANS-FACTORIAL HepG2 Assay for human RAR-related Orphan Receptor beta (RORb) (AID 2283010; active = hit-call score of the fitted dose curve at least 0.9, where 1 is the maximum)
human RAR-related Orphan Receptor beta (RORb), RORB (gene 6096), sequence (Q92753 whole entry, looked up, the tested form may be a part): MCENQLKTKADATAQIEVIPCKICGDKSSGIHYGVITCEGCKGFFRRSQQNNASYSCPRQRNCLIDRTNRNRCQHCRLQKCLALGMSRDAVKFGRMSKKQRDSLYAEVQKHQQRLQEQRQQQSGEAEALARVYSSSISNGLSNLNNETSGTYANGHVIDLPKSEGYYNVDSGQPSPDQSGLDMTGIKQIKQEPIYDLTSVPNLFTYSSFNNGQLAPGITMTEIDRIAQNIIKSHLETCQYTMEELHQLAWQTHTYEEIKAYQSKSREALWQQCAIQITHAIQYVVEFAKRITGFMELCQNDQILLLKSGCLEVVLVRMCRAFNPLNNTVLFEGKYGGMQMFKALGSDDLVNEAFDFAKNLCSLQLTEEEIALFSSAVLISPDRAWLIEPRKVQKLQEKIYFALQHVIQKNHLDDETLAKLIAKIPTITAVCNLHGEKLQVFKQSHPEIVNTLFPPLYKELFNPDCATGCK
Outline: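 HepG2, transient MRTU transfection (GAL4-UAS reporters, exogenous NR-Gal4 chimeras); 24 h compound exposure; total RNA → RT-PCR → 6-FAM primer extension → HpaI digest → CE fluorescence. Positive direction vs DMSO baseline.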

[13] = BSK_3C_TissueFactor: BioMAP Diversity Plus: 3C Assay for Tissue Factor Biomarker Activity (AID 2282997); conditions: BioMAP 3C HUVEC, tissue factor biomarker readout; actives raise or lower the signal
Outline: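 After a 24 h chemical exposure of primary human umbilical vein endothelial cells, Tissue Factor levels were quantified by ELISA.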

[14] = BSK_3C_uPAR: BioMAP Diversity Plus: 3C Assay for Urokinase-type plasminogen activator receptor (uPAR) Biomarker Activity (AID 2282998); conditions: BioMAP 3C HUVEC, uPAR biomarker ELISA; actives raise or lower the signal
Outline: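 A multiplexed primary-cell system built on human umbilical vein endothelium was used, with chemical present for 24 h before reading. Cell-surface uPAR was detected by ELISA; signal change in either direction counted against DMSO.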

[15] = BSK_4H_Eotaxin3: BioMAP Diversity Plus: 4H Assay for Eotaxin 3 Biomarker Activity (AID 2283000); conditions: primary human endothelial cells (HUVEC); actives raise or lower the signal
Outline: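 Chemicals were added to human umbilical vein endothelium cultures, and Eotaxin-3 was quantified by ELISA at 24 h. Values were derived by bidirectional fitting with DMSO serving as negative control and activity baseline.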

[16] = read-out: Intercellular Adhesion Molecule 1 (ICAM1), ICAM1 (gene 3383); assay: BSK_3C_ICAM1: BioMAP Diversity Plus: 3C Assay for Intercellular Adhesion Molecule 1 (ICAM1) Biomarker Activity (AID 2283003); conditions: primary human endothelial cells (HUVEC); actives raise or lower the signal
Outline: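 ELISA read-out of ICAM-1; HUVEC (primary human), 3C system, 24 h post-dosing; bidirectional fit vs DMSO baseline.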

[17] = BSK_3C_Proliferation: Cell Proliferation Assessment in the BioMAP Diversity Plus: 3C Assay (AID 2283006); conditions: primary human endothelial cells (HUVEC);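 as to AC50: potency may reflect either rise or fall in cell number versus DMSO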
Outline: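 HUVEC, sub-confluent; 48 h chemical exposure; 10% TCA fix, 0.1% SRB stain, A560 total protein. Gain or loss of signal fitted both directions vs DMSO control.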

[18] = biological target: Retinoic acid receptor alpha (Homo sapiens) (UniProt P10276); assay: ATG_RARa_TRANS: Attagene TRANS-FACTORIAL HepG2 Assay for human Retinoic Acid Receptor alpha (RARa) (AID 2283005; active = hit-call score of the fitted dose curve at least 0.9, where 1 is the maximum)
Retinoic acid receptor alpha (Homo sapiens), sequence (P10276 whole entry, looked up, the tested form may be a part): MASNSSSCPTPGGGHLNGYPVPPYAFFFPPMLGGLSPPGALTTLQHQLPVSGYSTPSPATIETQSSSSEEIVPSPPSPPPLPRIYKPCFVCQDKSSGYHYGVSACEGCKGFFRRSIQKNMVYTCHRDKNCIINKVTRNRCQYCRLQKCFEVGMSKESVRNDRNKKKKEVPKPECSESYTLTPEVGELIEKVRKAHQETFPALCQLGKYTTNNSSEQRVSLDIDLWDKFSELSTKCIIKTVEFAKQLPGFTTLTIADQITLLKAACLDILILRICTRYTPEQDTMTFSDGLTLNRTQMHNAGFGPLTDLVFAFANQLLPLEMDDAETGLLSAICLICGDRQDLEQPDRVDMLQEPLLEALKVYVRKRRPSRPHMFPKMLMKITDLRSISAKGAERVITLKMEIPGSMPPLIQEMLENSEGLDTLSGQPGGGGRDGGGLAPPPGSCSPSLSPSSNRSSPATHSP
Outline: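 Reporter transcripts, measured by RT-PCR with fluorescent labeling and capillary electrophoresis after 24 h dosing, reflect activity of an exogenous human RARa–GAL4 fusion in transiently transfected HepG2. Fitted for increase relative to DMSO.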

[19] = biological target: human Retinoic Acid Receptor gamma (RARg), RARG (gene 5916) (UniProt P13631); assay: ATG_RARg_TRANS: Attagene TRANS-FACTORIAL HepG2 Assay for human Retinoic Acid Receptor gamma (RARg) (AID 2283009; active = hit-call score of the fitted dose curve at least 0.9, where 1 is the maximum)
human Retinoic Acid Receptor gamma (RARg), RARG (gene 5916), sequence (P13631 whole entry, looked up, the tested form may be a part): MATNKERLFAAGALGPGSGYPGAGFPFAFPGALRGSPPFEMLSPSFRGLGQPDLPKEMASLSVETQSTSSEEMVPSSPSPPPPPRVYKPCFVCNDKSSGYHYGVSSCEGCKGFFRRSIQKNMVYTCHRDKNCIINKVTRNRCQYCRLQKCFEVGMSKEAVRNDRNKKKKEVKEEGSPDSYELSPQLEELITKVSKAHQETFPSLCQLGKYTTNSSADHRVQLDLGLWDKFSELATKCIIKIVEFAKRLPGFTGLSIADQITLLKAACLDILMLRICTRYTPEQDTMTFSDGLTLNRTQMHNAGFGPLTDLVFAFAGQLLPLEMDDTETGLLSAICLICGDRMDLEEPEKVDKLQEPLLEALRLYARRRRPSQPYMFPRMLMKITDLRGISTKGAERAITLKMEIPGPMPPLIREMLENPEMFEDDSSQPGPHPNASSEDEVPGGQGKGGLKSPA
Outline: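 Readout: reporter transcript levels via RT-PCR, 6-FAM primer-extension labelling, HpaI digestion and capillary electrophoresis. Cells: HepG2 carrying transfected RARg-GAL4 chimera plus UAS reporter set. Dosing 24 h; DMSO negative control.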

Measured: AC50

CCNC(=S)NCC
not listed: [12] | [13] | [14] | [15] | [16] | [17] | [18] | [19]
inactive: all other assays above

CCCCCCCCOS(=O)(=O)O
inactive: [1] | [2] | [3] | [4] | [5] | [6] | [7] | [8]

O=c1cc[nH]cc1
inactive: [1] | [2] | [3] | [4] | [5] | [6] | [7] | [8] | [9] | [12]

C=C1CC/C=C(\C)CC[C@@H]2[C@@H]1CC2(C)C
inactive: [1] | [2] | [3] | [4] | [6] | [7] | [10]
active: [5] 100 µM | [13] 16.8 µM | [14] 33.9 µM | [15] 28.8 µM | [16] 35 µM | [17] 30 µM | [11] 19.8 µM

CCCCC1CCCCC(=O)O1 (stereo unspecified)
active: [10] 47.4 µM
not listed: [11] | [13] | [14] | [15] | [16] | [17]
inactive: all other assays above

N#CCCCC(C#N)CCC#N (stereo unspecified)
not listed: [10] | [12] | [13] | [14] | [15] | [16] | [17] | [18]
inactive: all other assays above

C=C(C)CCCC(C)CCO (stereo unspecified)
inactive: [1] | [2] | [3] | [4] | [6] | [7] | [8]
active: [5] 59.7 µM | [10] 41.9 µM | [11] 9.99 µM

CC(C)(C)C1CCC(O)CC1 (stereo unspecified)
not listed: [10] | [13] | [14] | [15] | [16] | [17] | [18] | [19]
inactive: all other assays above

CN(C)CCC=C1c2ccccc2CCc2ccccc21
active: [4] 13.4 µM | [5] 33.4 µM | [6] 24.6 µM | [7] 23.1 µM | [11] 24 µM
inactive: [1] | [2] | [3] | [8] | [9]

CCC(=O)OCC=Cc1ccccc1
active: [5] 36.3 µM | [14] 20 µM | [11] 16.7 µM
not listed: [8] | [9] | [10] | [12] | [18] | [19]
inactive: all other assays above

— PubChem BioAssay (EPA / NIEHS)
